Compound activity as filed in PubChem BioAssay.
The list is not random: actives were taken first. Their share in the collection is about 2.5%.
H9c2 TAG inh = inhibitors of triacylglycerol accumulation, primary screen, cell-based, uHTS, fluorescence, H9c2; H9c2 cells, Nile Red lipid (TAG) fluorescence; cells loaded with 200 µM oleic acid; AID 651582, 2012; 230,000 tested, 0.66% active; inhibition, % at 12.5 µM;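 active = pattern-corrected inhibition of lipid staining of at least 50% with the nuclear-stain viability signal not falling by more than 50%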;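 note: 0% = DMSO wells and 100% = triacsin C control wells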
CRFBP-R2 agonist = agonists of CRF-BP/CRF-R2 complex, primary screen, cell-based, HEK293, calcium dye fluorescence, uHTS; CRF-binding protein / CRF receptor 2 complex (human); calcium dye fluorescence (FLIPR); percent of saturating CRF peptide response; activation, % at 13.2 µM; 350,000 tested, 0.46% active; AID 588473, 2011;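 active = activation of at least 50%, plus an integration ratio under a set limit after plate pattern correction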;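 note: plate controls were neutral control wells without compound for no effect and CRF at EC100 for full effect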
iPSC survival up = enhancers of single-cell hiPSC survival, primary screen, ATPlite luminescence. 100% = ROCK inhibitor wells, 0% = DMSO. survival enhancement, % at 20 µM. 360,000 tested, 0.044% active; in the data active = survival enhancement above about 18%;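 note: cells exposed to compounds for 16 hours before the ATP read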
CRFR2-BP antag = antagonists of CRF-BP/CRF-R2 complex, primary screen, cell-based, HEK293, calcium dye fluorescence, uHTS. inhibition, % at 11.8 µM. 350,000 tested, 0.59% active. AID 588475, 2011. CRF-induced calcium fluorescence;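 active = inhibition of the ligand-induced calcium signal above about 50% at the single tested concentration, limit read from the data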
SKN-1 inh = suppressors of acrylamide-induced Pgst-4::GFP reporter in worms, primary screen, SKN-1 inhibitor project, whole organism, uHTS, GFP/RFP fluorescence ratio, strain VP596. C. elegans VP596 Pgst-4::GFP/RFP ratio, 24 h. inhibition, % at 21.8 µM. 360,000 tested, 0.49% active;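 active = interference check ratio from 0.5 to 1.5 plus GFP to RFP signal ratio inhibition reaching or exceeding a fixed threshold, cut at about 30% in these data, passing the limit was not always enough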
Cardio protect = cardioprotection against H2O2-induced cell death, primary screen, uHTS, H9c2 cells, ATPLite luminescence. AID 588492, 2011. protection from H2O2 cell death, % at 20 µM. H9c2 cardiomyocytes, H2O2 injury protection, 2 h. 360,000 tested, 0.63% active;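 active = compounds giving at least 50% protection of heart cells from peroxide-induced death in the single-dose screen, raw or plate-pattern-corrected value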;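 note: 0% = DMSO wells with peroxide and 100% = DMSO wells without peroxide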
* hit, by the source's call; x = no result given.

SMILES	H9c2 TAG inh	CRFBP-R2 agonist	iPSC survival up	CRFR2-BP antag	SKN-1 inh	Cardio protect
COCCNC(=S)N(C)[C@H]1C[C@H]2c3cc(Oc4ccccc4C)ccc3CCN2C(=O)[C@H]1[C@H](C)O	-3	0	-1	-6	-2	-1
Cc1ccc(-n2c(O)c(C=Nc3ccccc3-c3n[nH]c(=S)[nH]c3=O)c3ccccc3c2=O)c(C)c1	-24	-1	2	53*	3	-6
Cc1ccnc(NC(=O)C2CCN(S(=O)(=O)c3ccc4ccccc4c3)CC2)c1	-15	0	0	21	1	-8
CN1C(=O)/C(=C/c2coc3ccc(O)cc3c2=O)SC1=S	-5	1	-1	-13	14	18
COc1ccc(OCc2cc(/C=N\NC(=O)c3ccccc3)ccc2OC)cc1	2	2	1	8	7	18
CCOc1ccc(/C=C2\SC(=S)N(CCC(=O)Nc3ccccc3C(=O)O)C2=O)cc1	x	-3	0	55*	-4	-9
CC1(C(=O)NS(=O)(=O)Cc2cccc(Cl)c2)CCN1C(=O)C1CCCCC1 (stereo unspecified)	-3	x	-2	x	-10	-1
CN(C(=O)COC(=O)C(Cc1ccccc1)NC(=O)c1ccccc1)c1ccccc1 (stereo unspecified)	x	1	-2	17	-5	9
O=c1cc(C(F)(F)F)[nH]c2ccc(OC(F)(F)F)cc12	-3	50	-1	69*	-4	-13
CCOc1ccc2nc(NC(=O)c3ccccn3)sc2c1	51*	4	-1	8	22	-15
CN(CC(=O)Nc1ccccc1Br)C(=O)Cn1[nH]c(=O)c2ccccc2c1=O	6	0	4	-2	-6	83*
O=C1NC(=S)S/C1=C\C=C\c1ccc([N+](=O)[O-])o1	51*	48	-1	-52	11	-16
O=C(N/N=C/c1ccc(-c2cccc([N+](=O)[O-])c2)o1)c1ccc([N+](=O)[O-])cc1	9	-2	0	13	6	72*
COc1cc(N(C)C)ccc1[C@]1(O)C(=O)N(C)c2ccc(Br)cc21	x	x	x	x	4	x
Cc1ccc(S(=O)(=O)Nc2ccccc2OC(C(=O)OC(C)(C)C)C(=O)OC(C)(C)C)cc1	x	x	x	x	8	x
CC(/C=N/NC(=O)c1ccncc1)=C\c1ccc(C(C)C)cc1	x	1	-1	-35	12	36
CC1(c2nnnn2-c2ccc3c(c2)OCCO3)CCC(=O)N1CCCn1ccnc1 (stereo unspecified)	x	x	0	x	6	x
CCC(C)Sc1cccc(-c2nc3cc(C)ccn3c2NCc2ccccc2)c1 (stereo unspecified)	-6	-1	0	-5	-5	-24
CC(C)(C)C(=O)Nc1cc(S(=O)(=O)Nc2ccc(Cl)cc2)ccc1Cl	x	-2	-1	9	14	-8
Cc1ccc(C)c2nc3sc(C(=O)N4CCCc5ccccc54)c(N)c3cc12	x	60*	0	-154	-14	7
Cc1ccc(SCc2cc(=O)[nH]c(SCC(=O)Nc3cc(Cl)ccc3Cl)n2)cc1	-2	0	0	68*	5	-2
CC1=Nc2ccc(C)cc2/C1=C/c1c(N)n2nc(CC(=O)N3CCOCC3)sc2nc1=O	x	-2	-1	-13	38*	10
COc1ccc2sc(-c3ccc(S(C)(=O)=O)cc3)c(C(=O)NCCc3c[nH]c4ccccc34)c2c1	38	-1	-2	63*	9	27
Clc1ccc(-c2ccc(C=Nc3ccc(N4CCOCC4)cc3)o2)cc1	-12	34	-3	-44	-7	-4
O=C(Cc1ccccc1)NCC(=O)OC(c1ccccc1)c1ccccc1	21	-1	6	82*	8	4
SMILES	H9c2 TAG inh	CRFBP-R2 agonist	iPSC survival up	CRFR2-BP antag	SKN-1 inh	Cardio protect
OC[C@@H]1CN(Cc2ccc(-c3ccccc3)cc2)C[C@H](n2cnc3c(NCc4ccncc4)ncnc32)O1	10	x	0	x	6	-12
CCCCNC(=O)c1sc(=S)n2c1[nH]c(=O)c1ccccc12	-7	50*	-2	55*	4	-34
Oc1c(Br)cccc1/C=N/c1ncn[nH]1	x	-2	0	-59	4	67*
COc1ccc(OC)c(C(=O)COC(=O)c2ccc([N+](=O)[O-])o2)c1	17	3	-2	-14	-3	54*
CSc1ccc(NC(=O)NCCCN2CCN(c3ccccc3F)CC2)cc1	x	0	-2	-47	33*	-13
CC(=O)Nc1ccc(/C=N\NC(=O)CNS(=O)(=O)c2ccc([N+](=O)[O-])cc2)cc1	-9	-1	-1	-9	6	12
Cc1ccccc1NC(=S)NC(NC(=O)c1ccccc1C)C(Cl)(Cl)Cl (stereo unspecified)	4	-2	-3	5	17	-11
COc1ccc(-c2cc(-c3ccc(C)cc3)n[nH]2)c(O)c1	x	3	0	-13	39*	-6
Cc1ccccc1N1Cc2ccccc2C1	5	0	4	-4	-2	-2
Cc1ccccc1Cn1cccc1/C=C1/C(=N)N2C=CSC2=NC1=O	x	-1	-4	55*	3	3
CC1=Nc2ccc(Br)cc2C(c2ccccc2)N1CC(=O)O (stereo unspecified)	-31	-1	4	3	4	1
COc1cccc(N2CC(O)=C(c3ccccc3)C2=N)c1	-6	3	10	14	35*	-2
O=C(Nc1ccccc1C(=O)N1CCCCCC1)c1ccc(Cl)cc1	x	1	2	-13	-5	-1
CCOc1ccccc1NC1=C(OC)C(=O)C(Nc2ccccc2OCC)=C(OC)C1=O	23	-3	1	33	11	2
O=C(Nc1ccc2nc(-c3ccco3)c(-c3ccco3)nc2c1)N1CCN(c2ccccn2)CC1	x	4	6	4	4	117*
COc1cc(NC(=O)c2sc3ncn(CC(=O)N4CCCCC4)c(=O)c3c2C)cc(OC)c1OC	x	4	0	-7	6	6
CC(C)N(C(=O)[C@H]1C[C@H](CC(=O)NCc2ccco2)C(=O)N2CCc3c([nH]c4cc(CCC(=O)N(C)C)ccc34)[C@]12C)C(C)C	6	-3	-1	60*	7	7
O=C(Nc1ccccc1)c1cn2ccccc2n1	1	1	0	35	6	-13
